Experimental data reported in PubChem BioAssay (NCATS).
Several values for one entry are separate records, joined by “and”; a condition that tells them apart may be missing. Equal values may be shown once. Records with an inconclusive call do not appear. Unmarked numbers belong to inactive results. Activity calls are given as the source filed them. Calls come from the whole dose curve; as a rule, active = well fitted cell-killing curve with a large enough effect; inconclusive = small, poorly fitted or top-dose-only effect, or effect the other way; inactive = flat fitted curve, though single readings scatter. Non-standard residues stand in square brackets, D forms with d. Residues, ends and D or L forms follow the SMILES beside them. *: point of attachment. Sta = CC(C)C[C@H](N)[C@@H](O)CC(=O)O; Isovaleryl = CC(C)CC(=O)*

Tested on: OV90
Experiment: Primary qHTS to identify gynecologic anti-cancer compounds using libraries of approved drugs and bioactive compounds (AID 1345084); note: nearly all actives have a fitted effect of over 55% in size
Conditions: Gynecologic cancer cell panel viability, ATPlite luminescence, 48 h; series mostly up to 57.5 µM; activity change, negative = cytotoxicity: at the top concentration
Summary of the method: (§1)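 Five-concentration response, 48 h; readout is ATP-driven luciferase luminescence.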
% is set by controls: 0 for no effect and ±100 for the full control effect; potency is the fitted concentration of half-maximal effect.

SMILES | activity change, negative = cytotoxicity | Potency
CS(=O)(=O)OCCCCOS(C)(=O)=O | 4.85% | 
CC(C)c1ccc2oc3nc(N)c(C(=O)O)cc3c(=O)c2c1 |  | 6.31 µM (active)
c1ccc2[nH]c(-c3cscn3)nc2c1 | -26.8% | 
CN(C)C(=O)COC(=O)Cc1ccc(OC(=O)c2ccc(N=C(N)N)cc2)cc1 | 4.75% | 
Cc1cc2c(s1)Nc1ccccc1N=C2N1CCN(C)CC1 |  | inactive
CC1=C(C)C(=O)C(C(CCCCCC(=O)O)c2ccccc2)=C(C)C1=O (stereo not given) | 16.2% | 
CC(=O)NC[C@H]1CN(c2ccc(N3CCOCC3)c(F)c2)C(=O)O1 | 3.76% | 
CC(S)C(=O)NCC(=O)O (stereo not given) | 1.81% | 
Cc1c(C(=O)NN2CCCCC2)nn(-c2ccc(Cl)cc2Cl)c1-c1ccc(Cl)cc1 | 2.21% | 
CCCc1cc(=O)[nH]c(=S)[nH]1 | 12.1% | 
Clc1ccc(C(Cn2ccnc2)OCc2ccc(Sc3ccccc3)cc2)c(Cl)c1 (stereo not given) | -2.66% | 
COCCCOc1ccnc(CS(=O)c2nc3ccccc3[nH]2)c1C (stereo not given) | -16.3% | 
CC[C@]1(O)C[C@H]2CN(CCc3c([nH]c4ccccc34)[C@@](C(=O)OC)(c3cc4c(cc3OC)N(C=O)[C@H]3[C@@](O)(C(=O)OC)[C@H](OC(C)=O)[C@]5(CC)C=CCN6CC[C@]43[C@@H]65)C2)C1 |  | 1.78 µM (active)
CC1(C)CCC(C)(C)c2cc(NC(=O)c3ccc(C(=O)O)cc3)ccc21 | 12.5% | 
COc1ccccc1N1CCN(CCN(C(=O)C2CCCCC2)c2ccccn2)CC1 | -0.156% | 
Cc1c(OCC(F)(F)F)ccnc1CS(=O)c1nc2ccccc2[nH]1 (stereo not given) | -23% | 

SMILES | activity change, negative = cytotoxicity | Potency
COc1cc2c(N3CCN(C(=O)Nc4ccc(OC(C)C)cc4)CC3)ncnc2cc1OCCCN1CCCCC1 | -12.8% | 
CC(C)CC(=O)N[C@H](C(=O)N[C@H](C(=O)N[C@@H](CC(C)C)[C@@H](O)CC(=O)N[C@@H](C)C(=O)N[C@@H](CC(C)C)[C@@H](O)CC(=O)O)C(C)C)C(C)C (Isovaleryl-VV[Sta]A[Sta]-OH) | 2.12% | 
Clc1ccc(C(Cn2ccnc2)OCc2ccsc2Cl)c(Cl)c1 (stereo not given) | -21.6% | 
N=C(N)c1ccc2cc(OC(=O)c3ccc(N=C(N)N)cc3)ccc2c1 | -4.66% | 
CCOC(=O)c1c(C)n(C)c2ccc(O)cc12 | 9.35% | 
CN(C)C(=O)[C@H](O)[C@H](Cc1ccccc1)NC(=O)c1cc2cc(Cl)ccc2[nH]1 | -2.97% | 
Cc1ccc(C(=O)c2cc(O)c(O)c([N+](=O)[O-])c2)cc1 | -6.8% | 
O=C(O)c1cccc(-c2noc(-c3ccccc3F)n2)c1 |  | 12.6 µM (active)
CCC1=C(C)CN(C(=O)NCCc2ccc(S(=O)(=O)NC(=O)NC3CCC(C)CC3)cc2)C1=O (stereo not given) |  | inactive
CC(=O)Nc1ccc(O)cc1 | 12.9% | 
OC(CN1CCN(c2cccc(Cl)c2)CC1)C(c1ccccc1)c1ccccc1 (stereo not given) | -2.24% | 
O=C(NOCC1CC1)c1ccc(F)c(F)c1Nc1ccc(I)cc1Cl |  | 7.08 µM (active) and 3.55 µM (active)
COc1cc2nc(N3CCN(C(=O)C4CCCO4)CC3)nc(N)c2cc1OC (stereo not given) | -16.8% | 
Cc1ncc([N+](=O)[O-])n1CC(C)O (stereo not given) | 8.63% | 
O=C(O)CCNC(=O)c1ccc(N=Nc2ccc(O)c(C(=O)O)c2)cc1 | 10.6% | 

Tested on: PA-1
Experiment: as above
Conditions: Gynecologic cancer cell panel viability, ATPlite luminescence, 48 h; series mostly up to 57.5 µM; activity change, negative = cytotoxicity: at the top concentration
Summary of the method: as §1

SMILES | activity change, negative = cytotoxicity | Potency
CS(=O)(=O)OCCCCOS(C)(=O)=O | 20.9% | 
COc1cc(Nc2c(C#N)cnc3cc(OCCCN4CCN(C)CC4)c(OC)cc23)c(Cl)cc1Cl |  | 11.2 µM (active)
CC(C)c1ccc2oc3nc(N)c(C(=O)O)cc3c(=O)c2c1 |  | 5.62 µM (active)
c1ccc2[nH]c(-c3cscn3)nc2c1 | -27.6% | 
CN(C)C(=O)COC(=O)Cc1ccc(OC(=O)c2ccc(N=C(N)N)cc2)cc1 | -4.35% | 
Cc1cc2c(s1)Nc1ccccc1N=C2N1CCN(C)CC1 |  | inactive
Cc1cc(C2CCCCC2)n(O)c(=O)c1 |  | 2 µM (active)
CC1=C(C)C(=O)C(C(CCCCCC(=O)O)c2ccccc2)=C(C)C1=O (stereo not given) | -0.437% | 
CC(=O)NC[C@H]1CN(c2ccc(N3CCOCC3)c(F)c2)C(=O)O1 | 0.141% | 
NNc1nncc2ccccc12 | 5.93% [at 25.3 µM] | 
CC(S)C(=O)NCC(=O)O (stereo not given) | -1.88% | 
Cc1ccc(Nc2nccc(N(C)c3ccc4c(C)n(C)nc4c3)n2)cc1S(N)(=O)=O | -29.6% | 
Cc1c(C(=O)NN2CCCCC2)nn(-c2ccc(Cl)cc2Cl)c1-c1ccc(Cl)cc1 | -4.78% | 
CCCc1cc(=O)[nH]c(=S)[nH]1 | 11.6% | 
Clc1ccc(C(Cn2ccnc2)OCc2ccc(Sc3ccccc3)cc2)c(Cl)c1 (stereo not given) | -3.2% | 
COCCCOc1ccnc(CS(=O)c2nc3ccccc3[nH]2)c1C (stereo not given) | -4.32% | 
CC[C@]1(O)C[C@H]2CN(CCc3c([nH]c4ccccc34)[C@@](C(=O)OC)(c3cc4c(cc3OC)N(C=O)[C@H]3[C@@](O)(C(=O)OC)[C@H](OC(C)=O)[C@]5(CC)C=CCN6CC[C@]43[C@@H]65)C2)C1 |  | 0.199 µM (active)

SMILES | activity change, negative = cytotoxicity | Potency
CC1(C)CCC(C)(C)c2cc(NC(=O)c3ccc(C(=O)O)cc3)ccc21 | -0.989% | 
COc1ccccc1N1CCN(CCN(C(=O)C2CCCCC2)c2ccccn2)CC1 | -2.76% | 
Cc1c(OCC(F)(F)F)ccnc1CS(=O)c1nc2ccccc2[nH]1 (stereo not given) | -11.2% | 
COc1cc2c(N3CCN(C(=O)Nc4ccc(OC(C)C)cc4)CC3)ncnc2cc1OCCCN1CCCCC1 | -2.02% | 
CC(C)CC(=O)N[C@H](C(=O)N[C@H](C(=O)N[C@@H](CC(C)C)[C@@H](O)CC(=O)N[C@@H](C)C(=O)N[C@@H](CC(C)C)[C@@H](O)CC(=O)O)C(C)C)C(C)C (Isovaleryl-VV[Sta]A[Sta]-OH) | 3.49% | 
Clc1ccc(C(Cn2ccnc2)OCc2ccsc2Cl)c(Cl)c1 (stereo not given) | -28.9% | 
N=C(N)c1ccc2cc(OC(=O)c3ccc(N=C(N)N)cc3)ccc2c1 | -11.3% | 
CCOC(=O)c1c(C)n(C)c2ccc(O)cc12 | 8.63% | 
CN(C)C(=O)[C@H](O)[C@H](Cc1ccccc1)NC(=O)c1cc2cc(Cl)ccc2[nH]1 | 5.18% | 
O=C(O)c1cccc(-c2noc(-c3ccccc3F)n2)c1 |  | 3.55 µM (active) and 7.94 µM (active)
CCC1=C(C)CN(C(=O)NCCc2ccc(S(=O)(=O)NC(=O)NC3CCC(C)CC3)cc2)C1=O (stereo not given) |  | inactive
CC(=O)Nc1ccc(O)cc1 | 0.941% | 
OC(CN1CCN(c2cccc(Cl)c2)CC1)C(c1ccccc1)c1ccccc1 (stereo not given) | -2.56% | 
Cc1cc(=O)c2c(O)c3c(O)cc(=O)c4c3c3c(cc(O)c1c23)C(C)(C)C=4O |  | 2.82 µM (active)
COc1cc(C(C)=O)ccc1OCCCN1CCC(c2noc3cc(F)ccc23)CC1 | -10.8% | 
Cc1ncc([N+](=O)[O-])n1CC(C)O (stereo not given) | -0.0795% | 
O=C(O)CCNC(=O)c1ccc(N=Nc2ccc(O)c(C(=O)O)c2)cc1 | 6.09% | 
